About 83,000 compounds went through this panel and 20% of them were active in at least one assay; those are over-represented in the sample as a whole.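 Cell lines were cultured in 96-well plates, exposed to a single compound concentration, and assessed for percent growth 48 hours later.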 The source made the active and inactive calls. The calls were made as follows: active = growth percent below 10; inactive = the rest.
Each molecule was assayed on HT29 colon (assay: NCI-60 one-dose screen, 48 h (100 = growth as untreated, 0 = no growth, -100 = all killed)). Details: 10 µM unless noted.

| Compound | growth |
| --- | --- |
| CCCCCCCCN=C(NCCCCCCCC)SCc1cccc2ccccc12 | -24.4% (active) |
| N=C(N)c1ccc(-c2ccc(-c3cccs3)s2)cc1F | -82.1% (active) |
| COc1ccc2nc(-c3ccc(-c4noc(-c5ccc(Cl)cc5)n4)cc3)[nH]c2c1 | 82% (inactive) |
| Cc1cccc2nc3ccccc3c(Nc3ccc(NS(C)(=O)=O)cc3)c12 | 46% (inactive) |
| CC(C)CCSc1nc(Nc2ccccc2)c(C#N)c(-c2ccc(F)cc2)n1 | 49.9% (inactive) |
| COc1cc(OC)cc(-c2ccc(-c3ccc(C(=N)N)s3)s2)c1 | -87.4% (active) |
| COc1ccc(-c2ccc(-c3ccc(C(=N)N)s3)s2)cc1 | -81.9% (active) |
| C#CCO[C@H]1CC[C@H](OCC#C)[C@@H]2[C@H]1[C@H]1C[C@@H]3[C@@]4(C)CCC[C@@](C)(C(=O)OC)[C@@H]4CC[C@@]23C=C1C(C)C | 53.6% (inactive) |
| COC(=O)[C@H](Cc1cn(C)cn1)NC(=O)[C@H](CC(C)C)NC(=O)Nc1cc(C(F)(F)F)cc(C(F)(F)F)c1 | -89.6% [100 µM] (active) |
| O=C1CCCN1C1CCN2CCCc3cccc1c32 (centres undefined) | 94.4% (inactive) |
| O=C(CCCN1CCC(O)(c2ccc(Br)cc2)CC1)c1ccc(F)cc1 | 22.1% (inactive) |
| COc1ccc(/C=N/NC(N)=S)c(OC)n1 | 93.4% (inactive) |
| CCN1C(=O)N(CC)C2C1N=C(SC)N2/N=C/C=C/c1ccccc1OC (centres undefined) | 3.96% (active) |
| C/C(=N\Nc1ccc([N+](=O)[O-])cn1)c1ccc(N)cc1 | 101% (inactive) |
| N/C(=N\O)c1ncc(-c2ccc(C(F)(F)F)cc2)c(NC2CCCCCC2)n1 | -91.6% [100 µM] (active) |
| O=[N+]([O-])c1ccc(Sc2nc(Cl)nc(NC3CCCC3)n2)cc1 | -72.6% [100 µM] (active) |
| Cc1cc2nc(CN)[nH]c2cc1C | 51.3% (inactive) |
| ClC1=NC(Cl)C(Cl)=N/C1=N\c1ncn[nH]1 (centres undefined) | -62.8% (active) |
| COc1ccc(CNc2c3ccccc3nc3ccccc23)cc1F | 12.2% (inactive) |
| CCOC(=O)C1C(=O)C=C(c2ccccc2)CC1c1sc(N(C)Cc2ccccc2)nc1Cl (centres undefined) | 91.2% (inactive) |
| CCOC(=O)c1cc(C(=O)OCC)c(C)nc1C | 104% (inactive) |
| O=C1OCC2=C1C(c1ccccc1)c1cc3c(cc1N2CCO)CCC3 (centres undefined) | 6.75% (active) |
| O=C(CC(=O)c1ccccc1F)Nc1ccc([N+](=O)[O-])cc1 | 91.8% (inactive) |
| Cc1cc(Nc2c3ccccc3nc3ccccc23)ccc1NS(C)(=O)=O | 18.2% (inactive) |
| COC(=O)CSc1ccc(Cl)cc1 | 103% (inactive) |

Each molecule was assayed on SNB-75 CNS in the same assay as above. Details: 10 µM unless noted.

| Compound | growth |
| --- | --- |
| CCS(=O)(=O)Nc1cccc(Nc2c3cccc(C)c3nc3c(C)cccc23)c1OC | 21.7% (inactive) |
| Cc1nn(-c2ccccc2)c2nc3c(nc12)C1=NCCN1C(c1ccc(Cl)cc1)N3 (centres undefined) | 62.1% (inactive) |
| O=C(Nc1cccc(C2=NCCN2)c1)c1ccc(N=Nc2ccc(C(=O)Nc3cccc(C4=NCCN4)c3)cc2)cc1 | 48.7% (inactive) |
| COC(=O)[C@@H](Cc1c[nH]c2ccccc12)NC(=O)/C=C/c1ccccc1 | 15.3% (inactive) |
| CCOC(=O)C(CCCCC(NC(C)=O)(C(=O)OCC)C(=O)OCC)(NC(C)=O)C(=O)OCC | 95.3% (inactive) |
| COc1ccc(-c2cc(-c3cc4ccccc4oc3=O)n(-c3ccccc3)n2)cc1 | 77% (inactive) |
| CC(C)N(C(=S)SSC(=S)N(C(C)C)C(C)C)C(C)C | 102% (inactive) |
| CCOC(OCC)c1cnc2nc(NC(C)=O)[nH]c(=O)c2n1 | 91.5% (inactive) |
| CC(C)(C)c1cc(C[P+](c2ccccc2)(c2ccccc2)c2ccccc2)cc(C(C)(C)C)c1O | 2.05% (active) |
| N#Cc1ccc(-c2ccc(-c3cccs3)o2)cc1F | 44.9% (inactive) |
| CCN(C(=O)CCl)C(C)(C)C(SSSC(c1ccc(Cl)cc1)C(C)(C)N(CC)C(=O)CCl)c1ccc(Cl)cc1 (centres undefined) | 84.3% (inactive) |
| N=C(N)c1ccc(-c2ccc(-c3ccco3)o2)cc1F | 41.4% (inactive) |
| COc1ccc(/C=C/c2nc(NCCCN(C)C)c3ccccc3n2)cc1 | 42.8% (inactive) |
| COc1cc2c(cc1OC)-c1cc(OC)c(OC)cc1C(CN(C)C)C2 (centres undefined) | -56.2% [100 µM] (active) |
| CCCCCCCCN=C(NCCCCCCCC)SCc1cccc2ccccc12 | -88.4% (active) |
| N=C(N)c1ccc(-c2ccc(-c3cccs3)s2)cc1F | -96.5% (active) |
| COc1ccc2nc(-c3ccc(-c4noc(-c5ccc(Cl)cc5)n4)cc3)[nH]c2c1 | 31.8% (inactive) |
| Cc1cccc2nc3ccccc3c(Nc3ccc(NS(C)(=O)=O)cc3)c12 | 68.3% (inactive) |
| CC(C)CCSc1nc(Nc2ccccc2)c(C#N)c(-c2ccc(F)cc2)n1 | 42.1% (inactive) |
| COc1cc(OC)cc(-c2ccc(-c3ccc(C(=N)N)s3)s2)c1 | -91.5% (active) |

| Compound | growth |
| --- | --- |
| COc1ccc(-c2ccc(-c3ccc(C(=N)N)s3)s2)cc1 | -84.2% (active) |
| C#CCO[C@H]1CC[C@H](OCC#C)[C@@H]2[C@H]1[C@H]1C[C@@H]3[C@@]4(C)CCC[C@@](C)(C(=O)OC)[C@@H]4CC[C@@]23C=C1C(C)C | 94.7% (inactive) |
| COC(=O)[C@H](Cc1cn(C)cn1)NC(=O)[C@H](CC(C)C)NC(=O)Nc1cc(C(F)(F)F)cc(C(F)(F)F)c1 | -100% [100 µM] (active) |
| O=C1CCCN1C1CCN2CCCc3cccc1c32 (centres undefined) | 105% (inactive) |
| O=C(CCCN1CCC(O)(c2ccc(Br)cc2)CC1)c1ccc(F)cc1 | 67.7% (inactive) |
| COc1ccc(/C=N/NC(N)=S)c(OC)n1 | 79.5% (inactive) |
| CCN1C(=O)N(CC)C2C1N=C(SC)N2/N=C/C=C/c1ccccc1OC (centres undefined) | 44.6% (inactive) |
| C/C(=N\Nc1ccc([N+](=O)[O-])cn1)c1ccc(N)cc1 | 94.4% (inactive) |
| N/C(=N\O)c1ncc(-c2ccc(C(F)(F)F)cc2)c(NC2CCCCCC2)n1 | -41.4% [100 µM] (active) |
| O=[N+]([O-])c1ccc(Sc2nc(Cl)nc(NC3CCCC3)n2)cc1 | -100% [100 µM] (active) |
| Cc1cc2nc(CN)[nH]c2cc1C | 92% (inactive) |
| ClC1=NC(Cl)C(Cl)=N/C1=N\c1ncn[nH]1 (centres undefined) | 68.9% (inactive) |
| COc1ccc(CNc2c3ccccc3nc3ccccc23)cc1F | 42.5% (inactive) |
| CCOC(=O)C1C(=O)C=C(c2ccccc2)CC1c1sc(N(C)Cc2ccccc2)nc1Cl (centres undefined) | 89.1% (inactive) |
| CCOC(=O)c1cc(C(=O)OCC)c(C)nc1C | 99% (inactive) |
| O=C1OCC2=C1C(c1ccccc1)c1cc3c(cc1N2CCO)CCC3 (centres undefined) | 64.4% (inactive) |
| O=C(CC(=O)c1ccccc1F)Nc1ccc([N+](=O)[O-])cc1 | 79.1% (inactive) |
| Cc1cc(Nc2c3ccccc3nc3ccccc23)ccc1NS(C)(=O)=O | 51.3% (inactive) |
| COC(=O)CSc1ccc(Cl)cc1 | 94.9% (inactive) |

From PubChem BioAssay (NCI)
